According to PubChem BioAssay (NCI):
The panel holds about 83,000 compounds, 20% with a hit somewhere; the sample as a whole holds those more often.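 Activity criterion: percent growth below 10, measured after cells in 96-well plates were exposed to a single compound concentration for 48 hours.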 Activity calls are given as the source filed them.

Assays:
Test in all cases: NCI-60 one-dose screen, 48 h (100 = growth as untreated, 0 = no growth, -100 = all killed)
Details in all cases: 10 µM unless noted
SK-MEL-2 melanoma = tested on: SK-MEL-2 melanoma
EKVX NSCLC = tested on: EKVX NSCLC
SN12C renal = tested on: SN12C renal
UO-31 renal = tested on: UO-31 renal
TK-10 renal = tested on: TK-10 renal
ACHN renal = tested on: ACHN renal
CAKI-1 renal = tested on: CAKI-1 renal
A498 renal = tested on: A498 renal
CCRF-CEM leukemia = tested on: CCRF-CEM leukemia
MOLT-4 leukemia = tested on: MOLT-4 leukemia

Measured: growth

S=c1[nH]c(=S)c2c(-c3ccccc3)c(-c3ccccc3)oc2[nH]1
inactive: SK-MEL-2 melanoma 99.6% | EKVX NSCLC 103% | SN12C renal 95.3% | UO-31 renal 81.6% | TK-10 renal 124% | ACHN renal 106% | CAKI-1 renal 101% | A498 renal 70.9% | CCRF-CEM leukemia 114% | MOLT-4 leukemia 101%

CC1(C)N=C(N)N=C(N)N1c1ccc(CCCCc2ccccc2)c(Cl)c1
inactive: EKVX NSCLC 53% | SN12C renal 11% | UO-31 renal 49.5% | TK-10 renal 15.9% | ACHN renal 18.8% | CAKI-1 renal 14.1% | A498 renal 54.5% | CCRF-CEM leukemia 13.2%
active: SK-MEL-2 melanoma 4.71% | MOLT-4 leukemia 1.8%

O=C1NC(=O)/C(=C/c2c(-c3ccccc3)nc3sc(COc4ccccc4)nn23)S1
inactive: SK-MEL-2 melanoma 92.1% | EKVX NSCLC 91.9% | SN12C renal 102% | UO-31 renal 84.7% | TK-10 renal 108% | ACHN renal 98.3% | CAKI-1 renal 98% | A498 renal 78.7% | CCRF-CEM leukemia 98.3% | MOLT-4 leukemia 96.1%

O=C1c2ccccc2C(=O)c2c1cc1c(c2[N+](=O)[O-])OCO1
inactive: EKVX NSCLC 22.9% | SN12C renal 13.9% | CCRF-CEM leukemia 22.9% | MOLT-4 leukemia 28.7%
active: SK-MEL-2 melanoma -30.8% | UO-31 renal -3.07% | TK-10 renal -14.8% | ACHN renal -18.6% | CAKI-1 renal 2.82% | A498 renal -44.9%

Cc1ccc(-c2nc3nc(-c4ccccc4)nc(N4CCCN(S(C)(=O)=O)CC4)c3o2)cc1
inactive: SK-MEL-2 melanoma 86.2% | EKVX NSCLC 93.7% | SN12C renal 71.8% | UO-31 renal 59.3% | TK-10 renal 66.9% | ACHN renal 46.1% | CAKI-1 renal 63.4% | A498 renal 94.3% | CCRF-CEM leukemia 63.9% | MOLT-4 leukemia 56.3%

COC(=O)/C=C1/SC(=Nc2ccc([N+](=O)[O-])cc2)N(CCc2c[nH]c3ccc(O)cc23)C1=O
inactive: SK-MEL-2 melanoma 39.7% | EKVX NSCLC 64.7% | SN12C renal 45.8% | UO-31 renal 53.5% | TK-10 renal 85.2% | ACHN renal 53.4% | CAKI-1 renal 71.4% | A498 renal 80.5% | CCRF-CEM leukemia 10.9% | MOLT-4 leukemia 10.9%

Cc1ccc2c(-n3nc(C#N)c(C#N)c3N)cc(=O)[nH]c2c1
inactive: SK-MEL-2 melanoma 101% | EKVX NSCLC 67.9% | SN12C renal 76.4% | UO-31 renal 45.2% | TK-10 renal 108% | ACHN renal 83.1% | CAKI-1 renal 82.6% | A498 renal 105% | CCRF-CEM leukemia 88.6% | MOLT-4 leukemia 99.3%

C=C(CNCCc1ccc(O)cc1)[C@@H]1CC[C@]2(CO)CC[C@]3(C)[C@H](CC[C@@H]4[C@@]5(C)CCC(=O)C(C)(C)[C@@H]5CC[C@]43C)[C@@H]12
inactive: SK-MEL-2 melanoma 37.5% | EKVX NSCLC 80% | SN12C renal 24.5% | UO-31 renal 27.1% | TK-10 renal 67.4% | ACHN renal 12.6% | CAKI-1 renal 58.2% | A498 renal 84.1%
active: CCRF-CEM leukemia -9.98% | MOLT-4 leukemia 1.2%

C=C(C)[C@@H]1CCC[C@]2(C(=O)N3CCN(C)CC3)CC[C@]3(C)[C@@H](CC[C@@H]4[C@@]5(C)CC/C(=N\NC(=O)c6ccncc6)C(C)(C)[C@@H]5CC[C@]43C)[C@@H]12
inactive: SK-MEL-2 melanoma 106% | EKVX NSCLC 111% | SN12C renal 80.1% | UO-31 renal 73.4% | TK-10 renal 116% | ACHN renal 88.3% | CAKI-1 renal 80.7% | A498 renal 119% | CCRF-CEM leukemia 25.9% | MOLT-4 leukemia 55.9%

COc1ccc(-c2nc(/C=C3\C(=O)N(C)c4ccccc43)c3ccccn23)cc1
inactive: SK-MEL-2 melanoma 83.7% | EKVX NSCLC 113% | SN12C renal 82.3% | UO-31 renal 69.3% | TK-10 renal 60.1% | ACHN renal 64.5% | CAKI-1 renal 94.1% | A498 renal 103% | CCRF-CEM leukemia 71.7% | MOLT-4 leukemia 95.7%

COc1cc(-c2nc3c(ncc4ccc(=O)n(-c5ccccc5)c43)s2)cc(OC)c1OC
active: A498 renal 6.71%
inactive: SK-MEL-2 melanoma 88.4% | EKVX NSCLC 53.3% | SN12C renal 73.9% | UO-31 renal 24.9% | TK-10 renal 54% | ACHN renal 79% | CAKI-1 renal 67.4% | CCRF-CEM leukemia 74.1% | MOLT-4 leukemia 69.5%

O=C(CCl)NNc1nccc(Nc2ccc(S(=O)(=O)Nc3ccncc3)cc2)n1
inactive: SK-MEL-2 melanoma 38% | EKVX NSCLC 62.2% | SN12C renal 23.8% | UO-31 renal 63.3% | TK-10 renal 74.6% | ACHN renal 37.7% | CAKI-1 renal 30.4% | A498 renal 80.8% | CCRF-CEM leukemia 23.8% | MOLT-4 leukemia 44%

CC[N+]1(CC)CC[N+]2(CCCC(C)CC2)CC1 (stereo not given)
inactive: SK-MEL-2 melanoma 110% | EKVX NSCLC 100% | SN12C renal 96.4% | UO-31 renal 94.7% | TK-10 renal 104% | ACHN renal 104% | CAKI-1 renal 101% | A498 renal 95.8% | CCRF-CEM leukemia 107% | MOLT-4 leukemia 105%
